Source: PubChem BioAssay
D2 PAM-1 – positive allosteric modulators of human D2 dopamine receptor; potentiation, % at 10 µM; HEK293 T-REx D2, calcium flux, EC20 dopamine potentiation; 0.34% of 340,000 active;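 active means potentiation over 3 SD above the plate norm, cut at about 30% in these data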
Target sequence (P14416 whole entry, looked up): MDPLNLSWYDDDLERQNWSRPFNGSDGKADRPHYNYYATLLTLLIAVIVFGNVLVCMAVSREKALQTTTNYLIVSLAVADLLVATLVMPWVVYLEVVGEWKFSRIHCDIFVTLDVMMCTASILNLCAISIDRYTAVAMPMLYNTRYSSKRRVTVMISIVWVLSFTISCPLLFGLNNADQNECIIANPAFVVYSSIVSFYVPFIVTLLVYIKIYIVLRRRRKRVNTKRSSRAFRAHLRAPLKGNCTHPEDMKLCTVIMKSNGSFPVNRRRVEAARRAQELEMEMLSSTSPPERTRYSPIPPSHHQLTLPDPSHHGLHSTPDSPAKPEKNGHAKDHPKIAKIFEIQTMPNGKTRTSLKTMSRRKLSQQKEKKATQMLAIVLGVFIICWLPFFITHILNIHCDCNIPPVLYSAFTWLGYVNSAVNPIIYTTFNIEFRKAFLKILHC
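Using a no-wash calcium dye in inducible, force-coupled HEK293 Trex cells expressing D2, we tracked fluorescence each second for 180 s after compound, then for 180 s after EC20 dopamine to detect augmented signalling.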
D2 antagonist – antagonists of human D2 dopamine receptor; 2% of 340,000 active; inhibition, % at 10 µM; AID 485344; HEK293 TREx D2 cells, calcium flux, dopamine EC80; in the data active means inhibition above about 30%; inactive means below that, where a call was filed
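Calcium mobilization kinetics were recorded at 1 s intervals in tetracycline-induced HEK293 T-REx D2 cells, first for 180 s after compound addition and then 180 s after EC80 dopamine.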
D2 ag-1 – agonists of human D2 dopamine receptor | activation, % at 2 µM | P14416 | 0.53% of 340,000 active | HEK293 T-REx D2 cells, calcium flux agonist mode;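 active means activation over 3 SD above normal in the single-dose calcium agonist read, cut at about 30% in these data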
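Calcium-flux readout, 1 cycle/sec over 180 s following compound pin transfer, in inducible HEK293 Trex D2 cells (force-coupled); dopamine controls included. Positive calcium responses during this window marked compounds as potential agonists.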
D2 ag-2 – activates the human D2 dopamine receptor; 0.084% of 360,000 active; AID 624465; DiscoveRx PathHunter D2 beta-arrestin, luminescence, 90 min; 100% = 57 uM dopamine signal; activation, % (no concentration beside the values); in the data active means activation above about 40%; inconclusive means between about 15% and that limit
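DiscoveRx PathHunter D2 beta-arrestin cells (2,100/well) attached overnight, then compound-stimulated 90 min at 37 C in HBSS/10 mM HEPES/0.1% Tween-20 buffer; beta-galactosidase complementation read by luminescence after 1 h at ambient temperature. Dopamine 57 uM final (EC100) as control.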
D2 PAM-2 – human D2 receptor positive allosteric modulation | potentiation, % (no concentration beside the values) | DiscoveRx D2 beta-arrestin cells, luminescence, 90 min; 100% = 57 uM dopamine signal | 0.23% of 360,000 active | AID 624464; in the data active means potentiation above about 50%; inconclusive means mostly about 30% to 49%
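PathHunter beta-arrestin assay in DiscoveRx D2 cells. Compounds were added with an EC20 of dopamine (50 nM final) for 90 min at 37 deg C. Luminescence was read 1 h after detection reagent, with 57 uM dopamine as the EC100 control.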
Each line names hits and unclear results; the compound was inactive in the other large screens; ! = not active in a repeat. Rows were chosen to be rich in hits. Some 2.4% of all compounds tested hit in one or more screens of this group.

O=c1[nH]nc(CNc2ccc(C(F)(F)F)cc2)c2ccccc12	none
CCCn1c(SCC(=O)NCc2ccco2)nnc1C(C)C	D2 antagonist 46.5
O=C(CNC(=O)c1ccc([N+](=O)[O-])cc1)N/N=C\c1ccc(OC(=O)c2ccccc2)cc1	D2 antagonist 59.4
CCC(C(=O)O)n1ccc2cc(S(=O)(=O)N3CCCCC3)ccc21 (stereo not given)	none (no result: D2 antagonist, D2 ag-1, D2 ag-2, D2 PAM-2)
Cc1cc(NC(=O)CSc2nnc(-c3ccccc3)c(-c3ccccc3)n2)no1	D2 antagonist 80.5
CNC(=S)N(CCc1c(C)[nH]c2ccc(F)cc12)Cc1cccnc1	D2 PAM-1 31
CCOc1ccc(NC(=O)CCC(=O)NNC(=O)COc2ccccc2C)cc1	D2 antagonist 36.3
O=C(O)/C=C/C(=O)NCc1ccccc1	none
CCc1ccc(NC(=O)NNC(=O)CCc2ccccc2)cc1	none
Cc1ccc(CCNC(=O)C2CC(=O)N(C3CCCCC3)C2)cc1 (stereo not given)	none
Cc1nc2nc(SCC(=O)NCCc3ccc(Cl)cc3)nn2c(C)c1Cc1ccccc1	none (no result: D2 antagonist, D2 ag-2, D2 PAM-2)
N/C(=N\OS(=O)(=O)c1ccc(Cl)cc1)c1ccncc1	D2 ag-2 inconclusive, D2 PAM-2 67.0
COc1cc(/C=N/NC(=O)c2ccc(CN3c4cccc5cccc(c45)S3(=O)=O)cc2)cc(OC)c1O	none
N#CCC(=O)Nc1ccc(C(=O)OCC(=O)C23CC4CC(CC(C4)C2)C3)cc1	none
COC(=O)c1cc2c(ccn2-c2ccc(F)cc2)n1Cc1ccc(C#N)cc1	none
CC1(C)C(c2ccccc2)=[N+]([O-])C2(CCCCC2=O)N1O (stereo not given)	D2 antagonist 33
CCOC(=O)c1ccc(NC(=O)Oc2ccccc2)cc1	D2 PAM-1 33
COc1ccc2ccc3c(c2c1)N=CC1(O3)N(C)c2ccccc2C1(C)C (stereo not given)	D2 PAM-2 71
O=C(OCc1cc(=O)n2nc(-c3cccs3)sc2n1)c1cccc(F)c1	none (no result: D2 antagonist, D2 ag-2, D2 PAM-2)
CCn1c(=O)cc(SCC(=O)NCc2ccc(F)cc2Cl)c2ccccc21	none (no result: D2 PAM-1, D2 antagonist, D2 ag-2, D2 PAM-2)
Cc1ccc(NC(=O)/C(C#N)=C(\N)C(Cl)(Cl)Cl)nc1	D2 antagonist 33
CC(CCc1ccccc1)NC(=O)C(=O)Nc1ccccc1 (stereo not given)	D2 antagonist 72
Nc1c(C(=O)Nc2ccc(Cl)cc2F)sc2nc(-c3cccs3)ccc12	none (no result: D2 antagonist, D2 ag-1, D2 ag-2, D2 PAM-2)
CCOc1ncccc1C(=O)Nc1nnc(C2CC2)s1	D2 PAM-1 37.0
Cc1cccc(CCNC(=O)C2CCCN(c3ncnc4c3nc3n4CCCCC3)C2)c1 (stereo not given)	none
O=C1c2cccc(O)c2C(=O)c2c(O)cc(CO)cc21	D2 PAM-2 89 (no result: D2 PAM-1, D2 antagonist, D2 ag-1)
CCN1CCN(CCCN(Cc2ccco2)C(=S)Nc2cc(Cl)ccc2C)CC1	D2 antagonist 42
CC1(C)C(=O)NC(=O)N1Cc1ccccc1	D2 antagonist 45
O=C(CN1CCN(c2ccc(O)cc2)CC1)N1CCc2ccccc21	D2 antagonist 40
COc1ccc(-c2noc(N3CCC(C(=O)NCc4ccccc4Cl)CC3)n2)cc1	D2 antagonist 48
O=C1C(=O)c2cccnc2-c2ncccc21	D2 ag-2 56, D2 PAM-2 inconclusive (no result: D2 PAM-1, D2 antagonist, D2 ag-1)
CCC(Sc1nc2cc(OC)c(OC)cc2c(=O)n1Cc1ccc(OC)cc1)C(=O)NCCOC (stereo not given)	D2 PAM-1 31!
O=S(=O)(Cc1ccccc1)N1CCN(C2Cc3ccccc3C2)CC1	D2 antagonist 30
COc1ccccc1C(=O)OCc1cc(=O)n2nc(C3CC3)sc2n1	none (no result: D2 antagonist, D2 ag-2, D2 PAM-2)
CC(=O)Nc1ccc(NC(=O)C(NC(=O)C2CCC(C)CC2)C(C)C)cc1 (stereo not given)	none (no result: D2 antagonist, D2 ag-2, D2 PAM-2)
O=C(CN1C(=O)CC(c2ccc(F)cc2)=Nc2ccccc21)NCc1ccccc1Cl	none (no result: D2 antagonist, D2 ag-2, D2 PAM-2)
C=CCc1ccc(OCCOCCOc2ccc(C)cc2[N+](=O)[O-])c(OC)c1	none
